Data taken from PubChem BioAssay (NCATS).
Records with an inconclusive call do not appear. The source made the active and inactive calls. Unless noted, calls come from the whole dose curve; as a rule, active = well fitted curve in the direction sought with a large enough effect; inconclusive = small, poorly fitted or top-dose-only effect, or another doubt; inactive = no such curve, though single readings can be large; an effect the other way counts as inactive or inconclusive.

Legend:
[1] = Cell Viability - LYMP2-022 (AID 987); details: LYMP2-022 lymphoblastoid cell viability; series mostly up to 92.2 µM; note: potency is the fitted concentration of half-maximal effect; nearly all actives have a fitted effect of over 55% in size
How it was run: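 Luminescent ATP read-out (CellTiter-Glo, 30 min, RT) after 24 hr, 37 C compound exposure of 2500 human lymphoblastoid cells/well in complete medium. Cytotoxicity taken as concentration-dependent ATP loss; AC50 from standard Hill equation.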

[2] = Cell Viability - LYMP2-024 (AID 988); details: LYMP2-024 lymphoblastoid cell viability; series mostly up to 92.2 µM; note: potency is the fitted concentration of half-maximal effect; nearly all actives have a fitted effect of over 60% in size
How it was run: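 ATP-based luminescence (CellTiter-Glo, 30 min RT) after 24 h compound exposure at 37 C of 2500 lymphoblastoid cells/well; decrease in ATP taken as cytotoxicity. qHTS concentration-response fitted to standard Hill equation for AC50.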

[3] = Cell Viability - LYMP2-026 (AID 989); details: LYMP2-026 lymphoblastoid cell viability, qHTS; series mostly up to 92.2 µM; note: potency is the fitted concentration of half-maximal effect; nearly all actives have a fitted effect of over 50% in size
How it was run: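 qHTS cytotoxicity: 2500 cells/well, 5 hr 37 C, compound 24 hr 37 C, CellTiter-Glo 30 min RT, luminescence. Tetraoctylammonium bromide positive control. AC50 via standard Hill fit.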

[4] = Cell Viability - LYMP1-002 - Assay at 24 hr (AID 993); details: LYMP1-002 lymphoblastoid cells viability; series mostly up to 92.2 µM; note: potency is the fitted concentration of half-maximal effect
How it was run: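 CellTiter-Glo luminescence (intracellular ATP) after 24 h compound exposure, 37 C, in LYMP1-002 human lymphoblastoid cells; decreased ATP taken as cytotoxicity. AC50 from standard Hill fit of concentration-response curves.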

[5] = Cell Viability - LYMP1-002 - Assay at 40 hr (AID 994); details: LYMP1-002 lymphoblastoid cell viability; series mostly up to 92.2 µM; note: potency is the fitted concentration of half-maximal effect; nearly all actives have a fitted effect of over 60% in size
How it was run: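 qHTS cytotoxicity; 2500 cells/well, 5 hr 37 C settle, compound 40 hr 37 C. CellTiter-Glo, 30 min RT, luminescence (ATP). Concentration-response, Hill fit → AC50. Pos. ctrl tetraoctylammonium bromide.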

[6] = molecular target: Bile acid receptor (Homo sapiens) (UniProt Q96RI1); test: qHTS assay for small molecule antagonists of farnesoid X receptor signaling (AID 588526; calls by dose curve; note: % is set by controls: 0 for no effect and ±100 for the full control effect); details: HEK293T FXR-UAS-bla, beta-lactamase ratio, antagonist mode; series mostly up to 76.7 µM
How it was run: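 Beta-lactamase reporter antagonist mode: HEK293T FXR-UAS-bla cells, titrated compound, CDCA stimulation, 16 h 37 C, CCF4 dye 2 h RT. Data normalized to CDCA 50 uM and DMSO; Hill-fit IC50.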

[7] = molecular target: Peroxisome proliferator-activated receptor gamma (Homo sapiens) (UniProt P37231); test: qHTS assay for small molecule agonists of peroxisome proliferator-activated receptor gamma signaling (AID 588536; active = well fitted curve in the direction sought with a large enough effect in the signal ratio, with a control signal flat, not every such curve was filed as active; the % refers to the signal ratio;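 note: 0% = DMSO basal wells and 100% = rosiglitazone at 2 µM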); details: HEK293 PPARg-UAS-bla, beta-lactamase ratio, 16 h, percent of rosiglitazone response, DMSO as zero; series mostly up to 76.7 µM
How it was run: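 This is an agonist-mode beta-lactamase reporter assay in HEK293 PPAR-gamma-UAS-bla cells with 1% charcoal/dextran FBS. Compound titrations ran 16 h at 37 C before CCF4 detection. EC50 and efficacy are Hill fits scaled to 2 uM rosiglitazone (100%) and DMSO basal.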

[8] = qHTS assay for small molecule agonists of the antioxidant response element (ARE) signaling pathway (AID 651741; active = well fitted activation curve with a large enough effect in the signal ratio; the % refers to the signal ratio; note: potency is the fitted concentration of half-maximal effect); details: HepG2 ARE-bla reporter, beta-lactamase FRET ratio, 16 h; series mostly up to 96 µM
How it was run: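 Agonist activity is measured as ARE-driven beta-lactamase expression in a stable HepG2 reporter line, using 16 h compound treatment at 37 C and a FRET substrate fluorescence readout after 2 h.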

[9] = qHTS assay for small molecule activators of the p53 signaling pathway (AID 651743; active = well fitted activation curve with a large enough effect in the signal ratio, not every such curve was filed as active; the % refers to the signal ratio; note: % of control where 0% means no effect); details: HCT-116 p53RE-bla, beta-lactamase FRET ratio, 16 h; activation: stronger effect = higher value
How it was run: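 A beta-lactamase reporter under p53 response element control, stably carried by HCT-116 cells, reported pathway activation. Test compounds were applied for 16 hours at 37 C, and fluorescence was measured 2 hours after adding the B/G FRET substrate.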

[10] = qHTS assay for small molecule disruptors of the mitochondrial membrane potential - 1 hr assay (AID 651754; calls by dose curve; note: potency is the fitted concentration of half-maximal effect; nearly all actives have a fitted effect of over 35% in size); details: series mostly up to 92.2 µM
How it was run: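 Read-out: dye fluorescence at 490 nm ex/535 nm em (monomers) and 540 nm ex/590 nm em (aggregates) in HepG2 cells. Compound exposure 1 hr at 37C, followed by 30 min dye loading.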

[11] = qHTS assay for small molecule disruptors of the mitochondrial membrane potential - 5 hr assay (AID 651755; calls by dose curve; note: potency is the fitted concentration of half-maximal effect; nearly all actives have a fitted effect of over 40% in size); details: JC-1-type ratio dye; series mostly up to 92.2 µM
How it was run: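 Membrane-potential dye readout: red aggregate (540 ex/590 em) versus green monomer (490 ex/535 em) fluorescence after 30 min dye loading, following 5 hr compound exposure at 37C of overnight-plated HepG2 cells.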

[12] = qHTS assay for environmental chemicals that activate the Aryl hydrocarbon Receptor (AhR) signaling pathway (AID 651777); details: 1A2-DRE human hepatoma cells, luciferase, 24 h; activation: stronger effect = higher value; note: % of control where 0% means no effect; nearly all actives have a fitted effect of over 15% in size
How it was run: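 Human hepatoma 1A2-DRE cells stably carrying a DRE/CYP1A2 promoter–luciferase reporter, 1,200 cells/well, exposed to compound 24 hr at 37 C. Luciferase read by One-Glo luminescence after 30 min at room temperature; increased signal marks AhR activation.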

[13] = molecular target: Peroxisome proliferator-activated receptor alpha (Homo sapiens) (UniProt Q07869); test: qHTS assay for small molecule agonists of the peroxisome proliferator-activated receptor alpha (PPARalpha) signaling pathway (AID 651778); details: PathHunter PPARalpha complementation, chemiluminescence, 6 h; max response: stronger effect = higher value; note: % of control where 0% means no effect
How it was run: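 Chemiluminescence from complemented enzyme reported PPARalpha activation in cells after 6 hr of compound treatment at 37 C. The detection reagent was incubated for 60 min at room temperature, and compounds were scored as agonists.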

[14] = molecular target: Nuclear receptor ROR-gamma (Homo sapiens) (UniProt P51449); test: qHTS assay for small molecule antagonists of the retinoid-related orphan receptor gamma (ROR-gamma) signaling pathway (AID 651802); details: ROR-gamma antagonist cell reporter assay; series mostly up to 92.2 µM; note: potency is the fitted concentration of half-maximal effect; nearly all actives have a fitted effect of over 60% in size
How it was run: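 Luciferase read-out: ONE-Glo luminescence after 30 min at room temperature, following 16hr doxycycline induction at 37C, 5% CO2 of CHO cells with TET-inducible ROR and RORE-LUC reporter; decreased luminescence = reduced reporter activity.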

[15] = qHTS assay for small molecule agonists of the antioxidant response element (ARE) signaling pathway measured by Nrf2-dependant transcriptional activity (AID 720636; active = well fitted curve in the direction sought with a large enough effect in the repeat runs; an effect the other way counts as inactive or inconclusive; note: % of control where 0% means no effect); details: ARE-luc HepG2, Nrf2 luciferase reporter, 16 h; series mostly up to 92.4 µM
How it was run: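 ARE-luc HepG2 cells carrying an Nrf2-responsive luciferase reporter, in medium with 1% dialyzed FBS, exposed to compound for 16 hr at 37 C, 5% CO2. Luminescence read 30 min after ONE-Glo addition.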

[16] = qHTS assay for small molecule antagonists of the retinoid-related orphan receptor gamma (ROR-gamma) signaling pathway - cell viability counter screen (AID 720652; active = well fitted curve in the direction sought with a large enough effect in the repeat runs; an effect the other way counts as inactive or inconclusive;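 note: potency is the fitted concentration of half-maximal effect; compound exposure lasted 16 hr before ATP read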); details: RORgamma reporter cell line viability counter screen; series mostly up to 92.2 µM
How it was run: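 CHO RORE-LUC/TET-ROR line, 1,000 cells/well, 37 C 5% CO2 5 hr; cpd or DMSO + doxycycline induction, 16 hr. CellTiter-Glo, 30 min RT, luminescence = ATP content.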

[17] = qHTS assay for cell viability of HEK293 cells (AID 743288); details: ATP luminescence (CellTiter-Glo), 18 h; max response: stronger effect = lower value; note: potency is the fitted concentration of half-maximal effect; nearly all actives have a fitted effect of over 50% in size
How it was run: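 Viable-cell counts were inferred from luciferase-based ATP content in HEK293 cells seeded at 2,000/well, pre-incubated ≥5 h, then dosed with DMSO-solubilised compounds for 18 h at 37 C.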

[18] = qHTS assay for small molecule activators of the human pregnane X receptor (PXR) signaling pathway (AID 720659; call rule not given here; note: 0% is about no effect); details: DPX-2 HepG2 CYP3A4-luciferase, 24 h; series mostly up to 92.3 µM

Sequence of Nuclear receptor ROR-gamma (Homo sapiens) (P51449 whole entry, looked up): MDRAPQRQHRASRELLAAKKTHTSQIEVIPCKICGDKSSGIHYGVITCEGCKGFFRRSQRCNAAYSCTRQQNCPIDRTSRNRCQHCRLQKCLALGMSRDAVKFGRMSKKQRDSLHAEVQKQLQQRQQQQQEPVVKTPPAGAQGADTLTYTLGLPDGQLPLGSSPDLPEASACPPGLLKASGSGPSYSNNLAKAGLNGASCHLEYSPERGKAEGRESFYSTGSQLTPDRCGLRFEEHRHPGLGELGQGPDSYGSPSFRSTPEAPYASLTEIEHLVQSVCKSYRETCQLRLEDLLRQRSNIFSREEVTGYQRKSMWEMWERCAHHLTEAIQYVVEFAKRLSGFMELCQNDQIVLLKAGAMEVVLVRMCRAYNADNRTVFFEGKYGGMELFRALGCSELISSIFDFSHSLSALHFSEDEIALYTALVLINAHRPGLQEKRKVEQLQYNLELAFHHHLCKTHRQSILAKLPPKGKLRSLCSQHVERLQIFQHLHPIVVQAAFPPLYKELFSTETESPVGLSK
Sequence of Peroxisome proliferator-activated receptor gamma (Homo sapiens) (P37231 whole entry, looked up): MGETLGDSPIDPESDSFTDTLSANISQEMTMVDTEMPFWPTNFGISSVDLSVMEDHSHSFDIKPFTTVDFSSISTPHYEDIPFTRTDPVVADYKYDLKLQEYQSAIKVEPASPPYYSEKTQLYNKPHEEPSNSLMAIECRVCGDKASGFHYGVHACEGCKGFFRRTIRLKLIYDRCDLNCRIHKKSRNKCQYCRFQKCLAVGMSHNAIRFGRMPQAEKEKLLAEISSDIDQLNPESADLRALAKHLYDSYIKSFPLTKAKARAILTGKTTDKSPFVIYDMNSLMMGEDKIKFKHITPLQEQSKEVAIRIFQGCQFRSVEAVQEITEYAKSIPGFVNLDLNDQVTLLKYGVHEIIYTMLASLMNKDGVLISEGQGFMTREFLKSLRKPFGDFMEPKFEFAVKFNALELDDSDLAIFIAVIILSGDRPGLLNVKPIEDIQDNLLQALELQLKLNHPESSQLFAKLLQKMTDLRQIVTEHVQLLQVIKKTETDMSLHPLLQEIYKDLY
Sequence of Peroxisome proliferator-activated receptor alpha (Homo sapiens) (Q07869 whole entry, looked up): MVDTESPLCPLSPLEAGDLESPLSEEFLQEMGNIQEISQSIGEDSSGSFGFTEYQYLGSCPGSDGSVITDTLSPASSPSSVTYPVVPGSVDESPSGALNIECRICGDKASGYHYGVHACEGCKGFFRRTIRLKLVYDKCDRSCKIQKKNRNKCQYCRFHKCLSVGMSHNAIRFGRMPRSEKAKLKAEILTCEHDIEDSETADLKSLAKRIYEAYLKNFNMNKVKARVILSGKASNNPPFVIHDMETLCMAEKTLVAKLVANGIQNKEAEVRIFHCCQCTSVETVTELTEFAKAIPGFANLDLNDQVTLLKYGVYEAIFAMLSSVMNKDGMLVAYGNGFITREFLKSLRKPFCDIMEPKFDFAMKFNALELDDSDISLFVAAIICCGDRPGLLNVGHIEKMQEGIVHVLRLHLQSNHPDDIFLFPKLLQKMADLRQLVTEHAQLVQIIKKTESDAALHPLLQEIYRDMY
Sequence of Bile acid receptor (Homo sapiens) (Q96RI1 whole entry, looked up): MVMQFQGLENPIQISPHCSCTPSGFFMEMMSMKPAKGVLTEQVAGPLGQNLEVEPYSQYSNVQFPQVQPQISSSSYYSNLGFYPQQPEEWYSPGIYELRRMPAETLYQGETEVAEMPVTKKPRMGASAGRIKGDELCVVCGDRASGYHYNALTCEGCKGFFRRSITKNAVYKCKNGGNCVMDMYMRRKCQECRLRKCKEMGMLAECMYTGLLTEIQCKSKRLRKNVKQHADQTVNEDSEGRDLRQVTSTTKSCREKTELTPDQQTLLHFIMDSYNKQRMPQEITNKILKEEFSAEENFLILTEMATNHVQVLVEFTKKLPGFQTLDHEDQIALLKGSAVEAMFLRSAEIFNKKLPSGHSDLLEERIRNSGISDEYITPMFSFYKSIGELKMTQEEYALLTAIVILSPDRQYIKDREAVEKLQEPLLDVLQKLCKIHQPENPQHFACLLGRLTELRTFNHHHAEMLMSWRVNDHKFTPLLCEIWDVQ

N=C1C=CC(=C(c2ccc(N)cc2)c2ccc(N)cc2)C=C1
inactive: Potency [6] | outcome [7] | activation [9] 11.1% | activation [12] 3.01% | max response [13] -9.83% | Potency [15] | outcome [18]
active: Potency [1] 3.16 µM | Potency [2] 7.94 µM | Potency [3] 7.94 µM | Potency [4] 12.6 µM | Potency [5] 15.8 µM | Potency [8] 42.2 µM | Potency [10] 1.33 µM | Potency [11] 0.531 µM | Potency [14] 6.68 µM | Potency [16] 18.8 µM | Potency [17] 31.6 µM
